From PubChem BioAssay
KDM5B inh = blocks human KDM5B histone demethylase activity. Potency, µM (top dose mostly 57.7 µM), actives largely listed as inhibitors. 220,000 tested, 2.6% active. KDM5B demethylase, FDH-coupled NADH fluorescence (FDH is formaldehyde dehydrogenase); active = well fitted inhibition curve with a large enough effect; also: 0% is about no effect; nearly all actives have a fitted effect of over 70% in size
Target sequence (Q9UGL1 whole entry, looked up): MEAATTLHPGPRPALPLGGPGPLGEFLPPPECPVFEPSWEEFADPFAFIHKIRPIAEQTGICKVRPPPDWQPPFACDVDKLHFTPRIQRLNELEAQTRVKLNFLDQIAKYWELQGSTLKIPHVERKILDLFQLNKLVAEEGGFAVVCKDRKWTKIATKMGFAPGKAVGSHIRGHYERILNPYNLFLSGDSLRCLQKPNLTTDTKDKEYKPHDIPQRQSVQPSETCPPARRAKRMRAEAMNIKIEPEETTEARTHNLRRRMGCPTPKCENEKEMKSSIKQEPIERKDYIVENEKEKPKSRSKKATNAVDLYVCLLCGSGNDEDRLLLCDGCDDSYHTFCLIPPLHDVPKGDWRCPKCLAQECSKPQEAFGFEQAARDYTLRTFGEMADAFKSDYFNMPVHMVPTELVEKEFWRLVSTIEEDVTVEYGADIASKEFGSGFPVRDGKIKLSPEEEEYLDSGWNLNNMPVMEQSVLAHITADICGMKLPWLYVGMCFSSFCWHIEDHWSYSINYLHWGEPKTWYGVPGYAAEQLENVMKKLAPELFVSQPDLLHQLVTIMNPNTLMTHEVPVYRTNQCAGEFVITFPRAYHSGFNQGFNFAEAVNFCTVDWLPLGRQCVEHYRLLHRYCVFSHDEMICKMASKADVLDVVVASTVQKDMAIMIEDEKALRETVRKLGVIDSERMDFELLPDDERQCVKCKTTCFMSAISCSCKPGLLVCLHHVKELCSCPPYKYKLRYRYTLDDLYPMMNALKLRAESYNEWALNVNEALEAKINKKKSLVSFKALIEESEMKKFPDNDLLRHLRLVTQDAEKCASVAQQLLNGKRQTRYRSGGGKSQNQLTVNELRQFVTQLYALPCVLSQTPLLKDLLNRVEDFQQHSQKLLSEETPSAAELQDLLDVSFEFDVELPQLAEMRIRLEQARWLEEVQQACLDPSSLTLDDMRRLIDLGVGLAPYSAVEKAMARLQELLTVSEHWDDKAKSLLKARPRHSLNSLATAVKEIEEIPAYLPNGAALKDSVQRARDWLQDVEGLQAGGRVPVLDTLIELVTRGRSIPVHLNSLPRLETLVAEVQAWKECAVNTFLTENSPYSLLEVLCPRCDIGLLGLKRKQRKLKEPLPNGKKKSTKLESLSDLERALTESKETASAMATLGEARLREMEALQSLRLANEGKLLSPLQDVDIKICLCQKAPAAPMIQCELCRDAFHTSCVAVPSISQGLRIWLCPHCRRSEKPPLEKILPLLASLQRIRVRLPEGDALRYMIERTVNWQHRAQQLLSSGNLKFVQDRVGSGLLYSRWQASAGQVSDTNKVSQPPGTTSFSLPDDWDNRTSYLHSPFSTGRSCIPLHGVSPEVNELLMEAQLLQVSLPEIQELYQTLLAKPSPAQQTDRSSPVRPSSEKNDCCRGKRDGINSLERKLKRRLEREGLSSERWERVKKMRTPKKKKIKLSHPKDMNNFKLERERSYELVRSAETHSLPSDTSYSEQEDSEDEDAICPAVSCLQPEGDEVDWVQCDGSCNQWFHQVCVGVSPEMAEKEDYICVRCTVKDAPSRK
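Inhibition is measured as reduced NADH fluorescence generation from FDH coupling to formaldehyde release. Truncated KDM5BΔAP at 200 nM final acts on H3K4me3 peptide (12.5 µM in substrate mix) in pH 7.5 HEPES buffer with Tween-20, 30 min, room temperature.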
The depositor's hits bear a star; i = inactive. The full list was thinned out, with hits kept by preference. Potency is read from the fitted curve at half-maximal effect.

SMILES	KDM5B inh
O=C(CSc1ncccn1)c1ccc2c(c1)OCCO2	i
CN1CCN(Cc2ccc(-c3cnc4c(OCc5ccccc5)nccn34)cc2)CC1	31.6µM*
N[C@H]1CCN2C(=O)c3cc(-c4ccccc4F)ccc3NC(=O)[C@H]12	i
N#Cc1cccc(-c2cn3c(n2)N(C(=O)C2CCC2)CCC3)c1	22.4µM*
CC(CCc1ccccc1)NC(=O)CSc1nc2cc(S(=O)(=O)N3CCOCC3)ccc2o1 (stereo not drawn)	i
CCOC(=O)C1=C(C)N(C)C(=O)NC1c1ccc(Br)s1 (stereo not drawn)	i
COc1ccc(CC(=O)N2CCc3nc(C(C)C)nc(-c4ccc(OC)cc4)c3CC2)cc1	i
CC(C)NC(=O)N[C@H]1CCN2C(=O)c3cc(-c4ccccc4)ccc3NC(=O)[C@H]12	i
CCn1ccc(C(=O)N2CCC3(CC2)c2[nH]c4ccc(OC)cc4c2CCN3C)n1	22.4µM*
Cc1ccc(-c2nnc3ccc(N4CCCC4)nn23)nc1	i
Cn1ccc(NC(=O)C2(C)COCc3cnc(Nc4ccccc4)nc32)n1 (stereo not drawn)	i
OC(c1ncc(-c2ccccc2)o1)C(F)(F)F (stereo not drawn)	i
Cc1cc(-c2cc3c(nc2-c2ccccc2)nc(C(=O)NC2CCN(C)CC2)n3C)ccn1	31.6µM*
C=CCNC(=O)c1cnn2ncccc12	31.6µM*
O=C(NCCc1cccnc1)c1ccccc1Cl	i
Cc1ccc2c(COC(=O)C3=NN(C)C(=O)CC3)cc(=O)oc2c1	i
O=C(NCc1nncn1CCc1ccccc1)C1NCCc2[nH]cnc21 (stereo not drawn)	i
O=C(C1CCCC1)N1CC2(CCCCN2CC2CC2)Cc2ccccc21 (stereo not drawn)	i
Cc1cc(C(=O)N[C@@H]2CN(c3ccncn3)C[C@H]2CN(C)C)n[nH]1	i
COCCN(CCOC)C(=O)COc1cc2oc(=O)cc(C)c2cc1Cl	i
COc1cc2c(cc1OC)C(C[C@H]1CN(C(=O)C(=O)O)CC[C@H]1CC(=O)O)=NCC2	i
COc1ccc(NC(=O)c2ccc3c(c2)OCCCO3)cn1	i
CC(NC(=O)CNC(=O)OCc1ccccc1)C(N)=O (stereo not drawn)	i
Cc1ncccc1C(=O)N[C@@H]1CN(Cc2ccccc2)C[C@H]1CN(C)C	i
CCCCOc1ccc(C(N)C(=O)OCC)cc1 (stereo not drawn)	i
SMILES	KDM5B inh
CC1CN(C(=O)N2CCC(C(=O)NCc3ccccc3)CC2)c2ccccc2O1 (stereo not drawn)	i
O=C1COc2ccc(-c3ccccc3)nc2CN1Cc1ccc(F)cc1	i
COc1ccccc1CC(=O)NC(c1cccs1)C1CCCC1 (stereo not drawn)	i
O=C(c1ccccc1SCc1cn2ccccc2n1)N1CCN(c2nccs2)CC1	i
COc1ccc(CN2CCNC(=O)C2CC(=O)NC2CCOCC2)c(F)c1 (stereo not drawn)	i
O=C(NCCc1ccc(Cl)cc1)c1cc(-c2ccccc2)n[nH]1	i
Cc1nn2c(c1-c1ccccc1-c1ccccc1)N(C(=O)COc1ccccc1)CCC2	i
O=C(c1ccc(C(F)(F)F)cc1)N1CCN(C/C=C/c2ccccc2)CC1	i
COCCn1c(=O)c2c(nc(-n3nc(C)cc3C)n2Cc2ccc(F)cc2)n(C)c1=O	i
COc1ccc(-c2cc(N3CCCN(C(=O)c4ccc(OC)c(F)c4)CC3)n[nH]2)cc1	i
COCc1nc(CCNC(=O)C2CCC2)no1	i
CN1Cc2ccc(Nc3ccccc3)nc2C(C)(C(=O)NCc2ccc3c(c2)OCO3)C1 (stereo not drawn)	39.8µM*
COc1ccc(-c2noc([C@@H]3CCCN3C(=O)Cc3ccccc3C)n2)cc1OC	28.2µM*
CC(C)(C)C(=O)N[C@H]1CO[C@H]2[C@@H]1OC[C@@H]2Nc1nccc(-c2ccc(-c3ccccc3)cc2)n1	i
CCOC(=O)C1CCCN(C(=O)Cn2nc3cc(C)nc(N4CCc5ccccc5C4)n3c2=O)C1 (stereo not drawn)	i
COc1ccc(NC(=O)N2CCN(c3cnccn3)CC2)cn1	i
O=C1Cc2c(-c3cccc(O)c3)n[nH]c2CN1CC1CC1	i
CN(CC1CC1)C1CCOc2ccccc21 (stereo not drawn)	i
COc1ccc(CN2C[C@@H](F)[C@@H](OCc3nc4ccccc4n3C)C2)cn1	i
O=C(c1n[nH]c2c1CCCC2)N1CCc2c(nc3cc[nH]n3c2=O)C1	28.2µM*
COc1ccc(C2(C(=O)N3CC[C@H](CO)[C@H](NC(=O)C4CC4)C3)CC2)cc1	i
O=c1c2c(nc3cc(-c4ccccc4)[nH]n13)CN(S(=O)(=O)c1cccs1)CC2	i
Cc1nn(-c2ccc(F)cc2)c(C)c1CNC(=O)C1NCCc2[nH]cnc21 (stereo not drawn)	12.6µM*
O=C(CCSC1CCc2ccccc2NC1=O)Nc1ccc2c(c1)OCCO2 (stereo not drawn)	i
COc1ccc(NC(=O)c2cn3ccnc(-c4ccc(C)cc4)c3n2)c(OC)c1	i
COc1ccc(-c2nc3c(c(-c4ccccc4)n2)CN(C(=O)Nc2ccccc2)CC3)cc1	i
CCCOc1ccc(NC(=O)C(CC)CC)c2cccnc12	i
